Drawing on the OligoGym collection, this text covers sensor-assay potency score (higher = more potent) for 19 sequences.
Note: reference of the scale not given here.

One assay concerns the target ZDHHC20. As to the kind of experiment: pooled miR-30 sensor sort-seq; sequence = guide strand. The conditions noted are these: shRNA.
TTTTGCACGTGTATCTGTCAGT gave a sensor-assay potency score (higher = more potent) of -0.551. Same read-out and setting: then TAAAGTACTCTAAAACTGTTGC, with 0.215. Take TCTTGTTGTCTTTCTTGGCTGA: the sensor-assay potency score (higher = more potent) is 0.533.

Sequence TATAGATAGGTAAAGCTCTTGC displayed a sensor-assay potency score (higher = more potent) of -0.117. The same measure, in the same setting: then TTCTTCAGCTCCATTCTCCAGC, with -0.419; and TTCAGCTCCATTCTCCAGCCAC, with -0.374.

In turn, TTGTTGTTCTATTTTTTCCAAC returned a sensor-assay potency score (higher = more potent) of -1.28.

A further assay deals with ZDHHC24. The assay is described as above. The conditions noted are these: shRNA.
TTGCCGAAGCCCACGCAGCGGC showed a sensor-assay potency score (higher = more potent) of -1.27. TAGCAGTAAGCCCAGCCCTGGC had a sensor-assay potency score (higher = more potent) of -1.6. The sequence TGAAGCAGCAGGCACAGGAAGG returned a sensor-assay potency score (higher = more potent) of -1.8. As for TGCCAGAGACACTCTGCCTGTG, the sensor-assay potency score (higher = more potent) is -0.683.

In turn, TAGTTGCCGAAGCCCACGCAGC yielded a sensor-assay potency score (higher = more potent) of -1.53.

As for TCTGCCTGTGAGCAACATGAGC, the sensor-assay potency score (higher = more potent) is -1.73. On the same count and under the same terms, next, TGAGCAACATGAGCCAGGGAAG: -1.75; AGACACTCTGCCTGTGAGCAAC: -2.01. Same read-out and setting: next, TTGAGCAGCTGGAAGGCGGCCA: -0.092; TCCCATGGAAGAGCAGCCCAGC: -1.99; CCTGTGAGCAACATGAGCCAGG: -2.43. Turning to TGTGAGCAACATGAGCCAGGGA, the sensor-assay potency score (higher = more potent) was -0.189.
